Molecules are shown by their SMILES. Where a structure was tested more than once in an assay, its records may differ in their call. Calls of active or inactive are those of the source. How the source made its calls: active means hit-call score of the fitted dose curve at least 0.9, where 1 is the maximum; inactive means score below 0.9.

The nature of the experiment: CCTE_Shafer_MEA_dev_spike_duration_mean: CCTE's Neural Network Formation Assay for Mean Spike Duration, Shafer Lab (AID 2284051).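 On AC50: potency for a decrease in mean network spike duration versus DMSO.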 As to the method: CCTE_Shafer_MEA_dev assay is conducted using Axion Biosystems 48 well microelectrode array (MEA) plates and Maestro recording system. Each well of the MEA plate contains a grid of 16 microelectrodes embedded in the culture surface. Electrically active cells, such as neurons, can be cultured over the electrodes, and electrical activity in these cells can be recorded extracellularly. The spontaneous firing of neurons is captured from each electrode on a microsecond timescale providing both temporally and spatially precise data. […] The CCTE_Shafer_MEA_dev assay uses primary cultures of rat cortical neurons. Recordings are made on days post-plating 5, 7, 9 and 12. As these cultures mature over time, neural networks develop functional activity and form cohesive networks in which electrical activity can be highly coordinated. CCTE_Shafer_MEA_dev_spike_duration_mean is 1 of 19 assay components of the CCTE_Shafer_MEA_dev assay. It measures the average duration of network spikes (temporally-clustered groups of action potential firing across multiple electrodes) during a recording in a microelectrode array (MEA) using Axion Biosystems Maestro 768 channel amplifier with the AxIS adaptive spike detector. To collapse across multiple recordings made on days post-plating 5, 7, 9 and 12, the trapezoidal area-under-the-curve of the component is calculated.Data from the assay component CCTE_Shafer_MEA_dev_spike_duration_mean was analyzed into 1 assay endpoint. This assay endpoint, CCTE_Shafer_MEA_dev_spike_duration_mean, was analyzed in the negative analysis fitting direction relative to DMSO as the negative control and baseline of activity. Using a type of functional reporter, gain or loss-of-signal activity can be used to understand electrical activity.
On the day prior to culture, each well was coated thoroughly with 150 uL of 0.05% polyethyleneimine (PEI, Sigma Cat P3143) in 50 mM HEPES (Sigma Cat H7523) at a pH of 8. The plate was incubated at 37C for one hour. PEI was rinsed out with 500 uL of sterile water three times. Plates were stored at 4C until the day of culture. This culture was plated at a seeding density of 1.5 x 10^5 cells/well on a 48-well MEA plate, prepared as described above. Cells were administered via a 25 uL media/laminin ([…]; Sigma Cat L2020-1MG) drop directly onto the microelectrode array, as adding the cells with the laminin results in better attachment than pre-coating with laminin. After 2 hours, an additional 475 uL of cortical media was added and the cells returned to the incubator. Exposure starts at day 0 of plating and is continued over twelve days of network development until the experiment is terminated. Cells are fed with fresh medium on DIV 5 and 9, following the recordings on those days. The entire volume of media in the well is exchanged and any vehicle or compound treatment is renewed. Complete details are found in OP-NHEERL/ISTD/SBB/TJS/2015-03-r0 (available on request, email shafer.tim@epa.gov). Measurement of the electrical activity is non-invasive, and recordings can be made from the same plate over multiple different days of the culture. In cortical neurons, this allows for the measurement of extracellular action potentials over the period during which networks form in the MEA plate.
Regarding `N=C(N)C(F)(F)C(F)(F)C(F)(F)C(F)(F)C(F)(F)C(F)(F)C(F)(F)F`, the compound was classed as inactive.
Same read-out and setting: to `OCCCC(F)(F)C(F)(F)C(F)(F)F` belongs “inactive”; to `O=C(O)C(F)(F)C(F)(F)C(F)(F)C(F)(F)C(F)(F)C(F)(F)C(F)(F)C(F)(F)C(F)(F)C(F)F`, “inactive”; to `O=C(O)C(F)(F)C(F)(F)C(F)(F)F`, “inactive”.
Take `CC(CCl)OP(=O)(OC(C)CCl)OC(C)CCl` (centres undefined): the call was inactive and the AC50 was 50 µM (active).
Turning to `O=S(=O)(OCC(F)F)C(F)(F)F`, the compound was classed as inactive.
On the same count and under the same terms, the value for `OCC(F)(F)C(F)(F)C(F)(F)F` was “inactive”.
Turning to `C=CC(=O)OCC(F)(F)C(F)(F)C(F)(F)C(F)(F)COC(=O)C=C`, the AC50 is 7.64 µM (active).
Regarding `COC(=O)CCC(F)(F)C(F)(F)C(F)(F)C(F)(F)F`, the call was inactive.
For `Cc1ccc(S(=O)(=O)OCC(F)(F)C(F)(F)C(F)(F)C(F)(F)C(F)(F)C(F)F)cc1`, the compound was called inactive.
Still for that read-out and setting: the value for `OC[C@@H](O)[C@@H](O)[C@H](O)[C@@H](O)CO` was “inactive”; that for `O=P(O)(O)OCCC(F)(F)C(F)(F)C(F)(F)C(F)(F)C(F)(F)C(F)(F)F` was “inactive”.
The same measure, in the same setting: the value for `OCC(F)(F)C(F)(F)C(F)(F)C(F)F` was “inactive”.
The same measure, in the same setting: to `O=S(=O)(OCCOC(F)(F)F)C(F)(F)F` belongs “inactive”.
For the compound `CC(C)(C)C(=O)CC(=O)C(F)(F)C(F)(F)C(F)(F)F`, the AC50 was 26 µM (active).
For `O=C(O)C=C(C(F)(F)F)C(F)(F)F`, the compound was classed as inactive.
The same measure, in the same setting: the value for `O=C(O)C(F)(F)C(F)(F)C(F)F` was “inactive”; that for `FC(F)(F)C(F)(F)C(F)(F)C(F)(F)C(F)(F)C(F)(F)CC1CO1` (centres undefined) was “inactive”; that for `FC(F)(F)C(F)(F)CNCC(F)(F)C(F)(F)F` was “inactive”.
In the case of `FC(F)(F)C(F)(F)C(F)(F)C(F)(F)C(F)(F)CCI`, the AC50 was 15 µM (active).
`NC(=O)C(F)(F)C(F)(F)C(F)(F)C(F)(F)F`: the compound was called inactive.
With `OCC(F)(F)C(F)(F)C(F)(F)C(F)(F)C(F)(F)C(F)F`, the outcome was inactive.
On the same count and under the same terms, to `O=C(O)C(F)(F)C(F)(F)C(F)(F)C(F)(F)C(F)(F)C(F)(F)C(F)(F)C(F)(F)Cl` belongs “inactive”.

As usually defined, the AC50 is the midpoint of the concentration-response curve, whichever way the signal moves.

For the origin of these results see PubChem BioAssay (EPA / NIEHS).
